Compound activity deposited in PubChem by National Center for Advancing Translational Sciences (NCATS).
POLH inh = blocks human DNA polymerase eta activity; Q9Y253; hit rate 1.2% among 390,000; Potency, µM (highest dose often 114 µM), inactives show top-dose activity change, negative = inhibition, most hits filed as inhibitors; recombinant Pol eta, fluorescent DNA replication assay; note: potency is the fitted concentration of half-maximal effect; % is set by controls: 0 for no effect and ±100 for the full control effect
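Fluorescent replication assay: 50 nM final substrate added after a 15 min room-temperature compound preincubation with 10 nM enzyme. Signal taken at 0 min and again at 10 min.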
POLK inh = blocks human DNA polymerase kappa activity; Q9UBT6; purified Pol kappa, fluorescent DNA synthesis assay, 10 min; Potency, µM (series often up to 107 µM), inactives show at the top dose activity, negative = inhibition, hits mostly inhibitors; hit rate 0.53% among 400,000; AID 588579; note: potency is the fitted concentration of half-maximal effect; % is set by controls: 0 for no effect and ±100 for the full control effect
Target sequence (Q9UBT6 whole entry, looked up): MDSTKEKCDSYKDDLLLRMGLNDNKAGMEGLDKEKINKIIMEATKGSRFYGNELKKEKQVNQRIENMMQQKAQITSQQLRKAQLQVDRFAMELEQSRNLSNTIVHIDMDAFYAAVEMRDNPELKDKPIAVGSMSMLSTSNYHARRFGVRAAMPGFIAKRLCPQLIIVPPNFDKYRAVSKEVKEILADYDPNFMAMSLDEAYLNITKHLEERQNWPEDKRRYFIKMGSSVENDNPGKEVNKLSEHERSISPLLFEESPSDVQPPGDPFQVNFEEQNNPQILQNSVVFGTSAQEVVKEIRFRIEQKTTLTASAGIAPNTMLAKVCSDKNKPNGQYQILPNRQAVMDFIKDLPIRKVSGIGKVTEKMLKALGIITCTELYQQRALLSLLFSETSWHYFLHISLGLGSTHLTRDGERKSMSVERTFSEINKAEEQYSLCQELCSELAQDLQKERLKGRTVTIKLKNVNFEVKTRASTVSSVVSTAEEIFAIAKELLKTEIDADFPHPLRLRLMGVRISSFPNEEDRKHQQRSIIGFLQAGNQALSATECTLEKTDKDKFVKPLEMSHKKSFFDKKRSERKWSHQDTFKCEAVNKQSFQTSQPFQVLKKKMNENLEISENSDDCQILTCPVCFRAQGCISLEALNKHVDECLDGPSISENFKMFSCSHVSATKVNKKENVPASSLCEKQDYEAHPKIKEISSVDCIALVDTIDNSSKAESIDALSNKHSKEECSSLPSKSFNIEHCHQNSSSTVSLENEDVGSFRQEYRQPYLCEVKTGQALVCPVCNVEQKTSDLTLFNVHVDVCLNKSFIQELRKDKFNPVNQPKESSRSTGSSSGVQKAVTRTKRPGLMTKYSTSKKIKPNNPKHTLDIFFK
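10 nM Pol kappa preincubated 15 min at room temperature with compounds, then reaction started with substrate at 50 nM final. Fluorescence read kinetically at 0 and 10 min; buffer-only wells served as negative control.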
ALOX12 inh = inhibitors of human 12S-lipoxygenase ALOX12; P18054; purified 12hLO, xylenol orange hydroperoxide absorbance; Potency, µM (highest dose often 108 µM), for inactives: top-dose activity change, negative = inhibition, hits mostly inhibitors; hit rate 1.1% among 580,000; note: potency is the fitted concentration of half-maximal effect; % is set by controls: 0 for no effect and ±100 for the full control effect
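Hydroperoxide product was detected by ferrous iron/xylenol orange as the 573 to 405 nm absorbance ratio. Arachidonic acid at 40 uM (final) was turned over for 30 min at room temperature by 150 nM human 12hLO, pH 7.0 Hepes buffer, after 15 min compound preincubation.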
PI5P4Ka inh = inhibitors of human PI5P4K alpha | hit rate 1.2% among 330,000 | PI5P4Kalpha enzyme, ADP-Glo luminescence, 60 min; stronger effect = lower value | max response, %; active = max response of -50% or lower; inconclusive = between -30% and -50%; inactive = -30% or higher; note: value at the top dose of about 77 µM; % is set by controls: 0 for no effect and ±100 for the full control effect
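Compounds were pin-transferred onto PI5P4Kalpha and substrate in HEPES pH 7.4 buffer with EGTA, CHAPS and 5% DMSO. ATP (5 microM final) started the reaction, which ran 60 minutes at room temperature before ADP-Glo detection.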
POLB inh = blocks human DNA polymerase beta activity. P06746. Pol beta primer extension/strand displacement, fluorescence kinetic. Potency, µM (highest dose often 114 µM), inactives show top-dose activity change, negative = inhibition, hits mostly inhibitors. hit rate 1.3% among 340,000. AID 485314; note: potency is the fitted concentration of half-maximal effect; % is set by controls: 0 for no effect and ±100 for the full control effect
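Pol beta (10 nM) and compounds were preincubated 15 min at room temperature, then 50 nM substrate (final) started primer extension/strand displacement. Reads were taken at 0 and 10 min; concentration-response data were fitted to a four-parameter Hill equation.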
Pol iota inh = DNA polymerase iota (human) inhibition | Q9UNA4 | Pol iota fluorescent replication assay, 10 min | Potency, µM (highest dose often 115 µM), without a hit: at the highest dose activity, negative = inhibition, usual class: inhibitors | hit rate 1% among 390,000 | AID 588590; note: potency is the fitted concentration of half-maximal effect
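Fluorescent replication assay read twice, at 0 min and 10 min after adding 50 nM (final) substrate. Enzyme (10 nM) and compounds were first incubated 15 min at room temperature; enzyme-free buffer wells were negative controls.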
Starred values were filed as active, the others as inactive; u = inconclusive; x = not tested or not shown; [ ] = dose if it differs, or a comment. An excerpt weighted towards active compounds, which were near 2.9% of everything screened. Unless noted, calls come from the whole dose curve; as a rule, active = well fitted inhibition curve with a large enough effect; inconclusive = small, poorly fitted or top-dose-only effect, or another doubt; inactive = no such curve, though single readings can be large or run the other way.

SMILES	POLH inh	POLK inh	ALOX12 inh	PI5P4Ka inh	POLB inh	Pol iota inh
COc1ccc(C2=Nn3c(nnc3-c3ccccc3F)SC2)cc1OC1CCCC1	-15%	50µM*	u	x	x	-10%
COc1cc(/C=N/n2c(-c3ccccc3)n[nH]c2=S)cc(OC)c1O	-21%	-11%	u	-22	-16%	14%
COC(=O)COc1ccc2c(=O)c(-c3ccccc3)c(C(F)(F)F)oc2c1	x	x	11%	x	x	x
Nc1nc(SCC(=O)NCc2ccc(F)cc2)n[nH]1	x	x	13%	x	x	x
COC(=O)CC(NC(=O)c1cc2ccccc2oc1=O)c1ccccc1 (configuration not stated)	x	x	2%	x	x	x
O=C(Cc1ccc(N(Cc2ccc(F)cc2)C(=O)c2ccco2)cc1)NCc1ccc(F)cc1	x	x	32µM*	x	x	x
COc1ccccc1CC(=O)N1CCN(c2cc(-c3ccccc3)[nH]n2)CC1	x	x	8%	x	x	x
CC(=O)Nc1cccc(NC(=O)CCc2c(C)[nH]n(-c3ccc(F)cc3)c2=O)c1	x	x	0%	x	x	x
Cc1cc(-c2ccccc2)nc(Nc2nc3c(C)cccc3c(=O)[nH]2)n1	45µM*	-3%	10%	1	x	17%
COc1cccc(N2CC(C(=O)Nc3nnc(SCC(=O)NCc4ccco4)s3)CC2=O)c1 (configuration not stated)	32µM*	u	-12%	-61*	u	40µM*
CCCC(=O)Nc1nnc(SCC(=O)NCc2ccco2)s1	-8%	-8%	-4%	-11	u	69%
CCCCCCSC1=C(C#N)C(=O)NC2(CCCCC2)S1	-8%	-4%	45µM*	2	u	-18%
CC1=CC2=NC(=O)/C(=C\c3cccn3CCOc3ccccc3C)C(=N)N2O1	-11%	-5%[60.1 µM]	-21%	-3	-3%	u
CC1=Nc2ccccc2/C1=C\c1nc(-c2ccc(C(F)(F)F)cc2)oc1O	55%	-13%	u	x	16%	8.9µM*
CCOc1cc(/C=C/c2nc3ccccc3o2)ccc1O	x	x	79%	x	x	x
Cc1cccc(OCc2n[nH]c(=S)n2-c2ccccc2)c1	-13%	-6%[60.1 µM]	35µM*	-2	0%	-29%
CC(C)(C)c1ccc(-c2cc(C[C@H]3CNCC[C@H]3CC(=O)NCc3cccs3)no2)cc1	x	x	40µM*	x	x	x
CC(=O)Nc1ccc(NC(=O)CSc2nnc(-c3cccnc3)o2)cc1	8%	-9%	4%	-21	x	50µM*
CCS[C@H]1CCN2C(=O)c3cc(-c4ccc(F)cc4F)ccc3NC(=O)[C@H]12	x	x	45µM*	x	x	x
O=C(NCc1ccco1)c1ccc(Cn2c(=S)[nH]c3ccccc3c2=O)cc1	u	-30%	-30%	-2	20µM*	95%
Cc1ncc(CO)c(/C=N/NC(=S)Nc2cccc(Cl)c2)c1O	-6%	-4%	x	-29	-4%	u
COC(=O)c1ccccc1-c1ccc(/C=C2\C(=O)N(c3ccccc3)N=C2c2ccccc2)o1	-9%	9%	-10%	-2	23%	0%
CCNC(=O)NC(=O)COC(=O)c1ccccc1SCC(=O)NC(=O)NCC	5%	-10%	0%	-63*	-7%	u
COc1cc(-c2noc(-c3ccc(N(C)C)c([N+](=O)[O-])c3)n2)cc(OC)c1OC	-18%	-10%	-13%	x	28µM*	u
CCOc1cccc(C(=O)NC(=S)Nc2cccc(C)c2)c1	-8%	-8%	20µM*	19	-1%	3%
SMILES	POLH inh	POLK inh	ALOX12 inh	PI5P4Ka inh	POLB inh	Pol iota inh
Cc1ccc(C(=O)N2CCC3(CC2)NC(=O)N(c2ccc(F)cc2)N3)cc1	x	x	3.2µM*	x	x	x
O=C(NCCc1c[nH]c2ccccc12)c1cccc(F)c1	x	x	-1%	x	x	x
O=C(NCc1ccccc1)c1ccc(NS(=O)(=O)c2cccs2)cc1	-15%	-15%	1%	-2	x	24%
COc1ccc(OC)c2sc(N(CCCN(C)C)C(=O)CCS(=O)(=O)c3ccccc3)nc12	-5%	-16%	-9%	6	x	23%
CCCn1c(=O)[nH]c(=O)c2c1nc(-c1ccccn1)n2CCOC	x	x	-5%	x	x	x
Cc1cccc(NC(=O)CN2C(=O)N/C(=C/c3cc(C)n(C)c3C)C2=O)c1	-12%	3%	-3%	9	-25%	121%
C=CCn1c(CCc2cc(C(C)(C)C)c(O)c(C(C)(C)C)c2)n[nH]c1=S	-24%	-28%	35µM*	-10	15%	47%
O=C(O)c1ccc2c(c1)C(=O)N(N1C(=O)c3ccccc3C1=O)C2=O	-4%	-12%	-18%	-9	25µM*	18%
COCCCn1cc(CN2CC(N3CCN(Cc4cccc(C)c4)CC3)CS2(=O)=O)nn1 (configuration not stated)	x	x	11µM*	0	x	x
O=C(O[C@@H]1OC2COC(=O)c3cc(O)c(O)c(O)c3-c3c(cc(O)c(O)c3O)C(=O)O[C@@H]([C@H]1O)[C@@H]2O)c1cc(O)c(O)c(O)c1	-99%	-99%	x	-102*	0.16µM*	u
O=C(NC(=S)Nc1ccc(Cl)c(C(=O)O)c1)c1cccc(COc2ccccc2)c1	79µM*	-22%	11µM*	u	40µM*	-11%
CC1CCN(C(=O)C(=O)N2CCN(c3nc(-c4ccco4)c4c(c3C#N)CCC4)CC2)CC1	x	x	35%	x	x	x
Cc1cccc(C)c1NC(=O)Cc1c[nH]c2ccccc12	x	x	12%	x	x	x
CCCS(=O)(=O)NCc1cccc(COC(C)(C)C)c1	x	x	2%	x	x	x
C/C(=C\C(=O)c1ccc(C)o1)Nc1ccc(C(=O)O)cc1C	1%	-5%	25µM*	2	1%	9%
CC(C)c1cccc(-c2ccc3c(c2)S(=O)(=O)c2cccc(C(=O)NCc4ccco4)c2C3=O)c1	40µM*	u	u	-23	x	u
COc1ccccc1C(=O)NC1CC(=O)N(c2cccc(F)c2)C1 (configuration not stated)	x	x	6%	x	x	x
NC(=O)CSc1nc2scc(-c3ccco3)c2c(=O)n1-c1ccccc1	79µM*	45µM*	u	-70*	u	11µM*
O=C1C(=Cc2ccccc2O)SC(=S)N1CCCN1CCOCC1	-16%	x	u	-69*	x	x
Cc1noc(C)c1-c1nc(N2CCOCC2)c2ccccc2n1	x	-13%[60.1 µM]	40µM*	x	x	x
COC/C=C/C1=CC2=CC(=O)C(C)(OC(=O)c3cnc4ccccc4n3)C(=O)C2=CN1CCCOC(C)C (configuration not stated)	4%	-17%	-60%	-2	0%	u
